The text below walks through data of PubChem BioAssay.

For orientation: inhibition means the relative decrease from the control value, in per cent.

Test [1] in a line: polyglutamine-triggered caspase-3 activation inhibitors, cell-based (AID 1583). Particulars: polyglutamine-induced caspase-3 activation, cell assay; stronger effect = higher value;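 tested at 10 µM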.
A short description of test [2]: suppressors of polyQ aggregation in yeast, 75Q-TubU reporter (AID 1593). As to conditions: Yeast 75Q polyglutamine aggregation reporter.
Test [3] can be described thus: rescue of polyQ-huntingtin neuronal dysfunction in worms, whole organism, C. elegans mechanosensory neurons, N-terminal huntingtin (AID 1599). Particulars: touch response, stronger effect = higher value.
A short description of test [4]: inhibitors of mitochondrial cytochrome c release, biochemical, purified mitochondria (AID 1603).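 Further: mouse liver mitochondria challenged with calcium chloride; signal normalized to the plate average as 100%.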 As to conditions: stronger effect = lower value.
Test [5] is described as follows: inhibitors of polyQ protein aggregation (AID 1604). As to conditions: polyglutamine-induced protein aggregation inhibition assay; stronger effect = higher value; tested at 2.5 µM.
A short description of test [6]: enhancers of glutamate uptake in motor neurons, MN-1 cell line (AID 1612).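 Further: tested at 1 µM final; 0% = mean of DMSO vehicle wells on each plate; positive means more glutamate uptake than control and negative means less.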 As to conditions: MN-1 motor neuron cells, stronger effect = higher value.
Test [7] in a line: reducers of polyQ inclusions in PC12 cells, cell-based, NGF-treated PC12, GFPQ80 (AID 1614).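 Further: lower means fewer inclusions and 0 means no inclusions at all.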 Particulars: PC12 NGF-treated GFP-polyQ80 inclusion reduction.
A short description of test [8]: suppressors of polyglutamine aggregation in yeast, 75Q-TubH (AID 1616). As to conditions: S. cerevisiae 75Q-TubH polyglutamine aggregation suppression; stronger effect = higher value.
A short description of test [9]: hESC survival regulators, cell-based (AID 493140).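 Further: cells exposed to compounds for four days before counting.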 As to conditions: human embryonic stem cell survival screen; stronger effect = higher value.

Structures are written as SMILES. For some of these results: Entries with a potency or affinity are not part of this list. Calls of active or inactive are those of the source. How the calls were made is not given here.

With `Cn1c(=O)c2c(ncn2CC(O)CO)n(C)c1=O` (configuration not stated), in test [1], the inhibition was -0.09%. Further, the score in [2] amounted to 1.08. The rescue above control in test [3] was -16.2. In addition, the cytochrome c release ratio in [4] stood at 1.19. This molecule came in with an inhibition of aggregation in test [5] of 21.9%. The glutamate uptake change in test [6] was 0%. Besides, in [7], the inclusion score came out at 1. In test [8], this molecule yielded an aggregation suppression score of 1.31. Further, the survival in [9] was 34 (inactive).
Turning to `CCC(Cc1c(I)cc(I)c(N)c1I)C(=O)O` (configuration not stated), the inhibition in test [1] was -9.96%. The same molecule yielded a score in [2] of -1.24. The rescue above control in test [3] is -0.81. The cytochrome c release ratio in [4] turned out to be 1.14. Further, the inhibition of aggregation in [5] is 1.96%. Besides, the glutamate uptake change in test [6] turned out to be 7.36%. For the same molecule, the inclusion score in [7] is 2. The same molecule yielded an aggregation suppression score in [8] of 0.027. Moreover, in test [9], the survival was 8.83 (inactive).
For the molecule `CS(=O)(=O)c1ccc([C@@H](O)[C@@H](CO)NC(=O)C(Cl)Cl)cc1`, in [1], the inhibition is -7.88%. Besides, in test [2], the score was determined as 0.79. This molecule showed a rescue above control in test [3] of -0.62. The cytochrome c release ratio in test [4] was 0.72. Further, in [5], the inhibition of aggregation amounted to 100%. Also, in test [6], the glutamate uptake change amounted to 16.7%. This molecule also came in with an inclusion score in [7] of 2. The aggregation suppression score in test [8] amounted to 0.726. Further, the survival in test [9] was 14.4 (inactive).
For `NC(N)=NS(=O)(=O)c1ccc(N)cc1`, in test [1], the inhibition is -31.1%. For the same molecule, in [2], the score worked out at 1.49. Further, the rescue above control in test [3] is -3.67. Moreover, the cytochrome c release ratio in test [4] is 1.37. For the same molecule, the inhibition of aggregation in [5] is 93.6%. Moreover, the glutamate uptake change in [6] turned out to be 5.91%. This molecule also yielded an inclusion score in test [7] of 2. The molecule also had an aggregation suppression score in test [8] of 1.54. In test [9], the survival is 11.5 (inactive).
Take `Cc1ccsc1/C=C/C1=NCCCN1C`: the inhibition in [1] stood at 26.5%. This molecule also registered a score in test [2] of 0.99. Also, in [3], the rescue above control is -7.31. In [4], the cytochrome c release ratio stood at 0.66. The molecule also registered an inhibition of aggregation in [5] of 25.5%. Also, in test [6], the glutamate uptake change is 1.68%. In test [7], this molecule gave an inclusion score of 2. In addition, the aggregation suppression score in [8] stood at 1.28. The survival in test [9] was 20.3 (inactive).
Regarding `O=C1c2ccccc2C(=O)C1c1ccccc1`, the inhibition in test [1] is 16.8%. For the same molecule, the score in test [2] amounted to 0.9. In addition, the rescue above control in test [3] stood at 2.74. Besides, the cytochrome c release ratio in [4] came to 0.89. The same molecule registered an inhibition of aggregation in test [5] of 3.03%. The glutamate uptake change in [6] was found to be 6.38%. In [7], this molecule gave an inclusion score of 2. This molecule gave an aggregation suppression score in [8] of 0.588. Besides, the survival in test [9] is 8.58 (inactive).
As for `Cn1c([N+](=O)[O-])cnc1COC(N)=O`, the inhibition in [1] was -0.12%. Moreover, in test [2], the score turned out to be 1.29. The rescue above control in test [3] was 8.28. The cytochrome c release ratio in test [4] amounted to 0.98. For the same molecule, the inhibition of aggregation in test [5] was 44.8%. For the same molecule, the glutamate uptake change in test [6] was 17%. The inclusion score in [7] amounted to 2. The aggregation suppression score in test [8] came out at 1.36. Besides, the survival in test [9] is 19.5 (inactive).
For the molecule `CC(=O)OC/C=C(C)/C=C/C=C(C)/C=C/C1=C(C)CCCC1(C)C`, the inhibition in test [1] is -4.49%. This molecule displayed a score in test [2] of 1.02. The molecule also came in with a rescue above control in [3] of 0.33. Further, the cytochrome c release ratio in test [4] is 1.12. In test [5], this molecule gave an inhibition of aggregation of 85.2%. For the same molecule, in test [6], the glutamate uptake change is -12.9%. Besides, the aggregation suppression score in test [8] was 0.917.
Take `CCCCCCOc1ccccc1C(N)=O`: the inhibition in [1] is 0.61%. In addition, the score in [2] was 0.45. In test [3], this molecule yielded a rescue above control of -0.6. For the same molecule, the cytochrome c release ratio in test [4] came to 1.11. In test [5], the inhibition of aggregation came out at 67.5%. Besides, the glutamate uptake change in test [6] came to 0.56%. The aggregation suppression score in test [8] was determined as 0.156.
With `COc1cc(C(=O)NCc2ccc(OCCN(C)C)cc2)cc(OC)c1OC`, the inhibition in test [1] is 17.1%. For the same molecule, the score in test [2] is 1.06. Besides, the rescue above control in test [3] was -0.31. Besides, the cytochrome c release ratio in test [4] stood at 0.61. For the same molecule, the inhibition of aggregation in test [5] turned out to be 75.6%. Further, the glutamate uptake change in [6] is 0.14%. In addition, in test [7], the inclusion score was determined as 2. Moreover, the aggregation suppression score in test [8] was determined as 0.824. Further, the survival in [9] is 15.8 (inactive).
For the molecule `CC(C)(C)CC(C)(C)c1ccc(O)c(Cc2ccc(Cl)cc2Cl)c1`, the inhibition in test [1] was determined as 42%. In test [2], this molecule displayed a score of -0.61. In test [3], this molecule came in with a rescue above control of -2.34. For the same molecule, the cytochrome c release ratio in [4] came out at 0.8. Further, in test [5], the inhibition of aggregation was 71.9%. In test [6], the glutamate uptake change is -22.5%. The same molecule came in with an aggregation suppression score in test [8] of 0.498.
Regarding `CC(=O)Oc1ccc(C(c2ccc(OC(C)=O)cc2)c2ccccn2)cc1`, in test [1], the inhibition stood at 10.5%. The molecule further yielded a score in test [2] of 1.05. In addition, the rescue above control in test [3] is 5.96. The cytochrome c release ratio in test [4] was 1.37. The same molecule gave an inhibition of aggregation in [5] of 74.4%. Further, in [6], the glutamate uptake change was determined as 13%. The same molecule showed an inclusion score in test [7] of 2. The molecule also returned an aggregation suppression score in test [8] of 1.23. Further, in test [9], the survival is 9.25 (inactive).
Regarding `Nc1nc(=S)c2[nH]cnc2[nH]1`, the inhibition in test [1] is 7.19%. Moreover, in test [2], the score worked out at 1.07. The molecule also showed a rescue above control in [3] of -10.2. For the same molecule, the cytochrome c release ratio in test [4] was determined as 0.96. Besides, in [5], the inhibition of aggregation turned out to be 83.1%. Besides, in [6], the glutamate uptake change was -1.16%. This molecule came in with an aggregation suppression score in test [8] of 1.86.
Take `CC(C)NCC(O)c1ccc2ccccc2c1` (configuration not stated): in test [1], the inhibition came to 0.74%. Besides, in test [2], the score was determined as 1.15. The rescue above control in test [3] is -8.05. The cytochrome c release ratio in [4] amounted to 0.68. Besides, the inhibition of aggregation in test [5] amounted to 88%. Besides, the glutamate uptake change in [6] turned out to be 6.56%. Moreover, in test [7], the inclusion score came out at 2. For the same molecule, the aggregation suppression score in [8] amounted to 0.983. Also, the survival in test [9] is 5.67 (inactive).
As for `Nc1ccc(S(N)(=O)=O)cc1`, in test [1], the inhibition was -14.5%. The molecule further gave a score in [2] of 1.26. Also, the rescue above control in test [3] was 0.93. For the same molecule, the cytochrome c release ratio in [4] is 1.06. Also, the inhibition of aggregation in test [5] came to 81.5%. The glutamate uptake change in [6] is -2.33%. Also, the inclusion score in test [7] stood at 2. In [8], this molecule gave an aggregation suppression score of 1.25. In addition, in [9], the survival was 5.08 (inactive).
